PubChem BioAssay (NCATS)
“And” between values parts separate entries of the source, which are not always exact repeats. Equal entries are not always repeated. Results filed as inconclusive are left out. Unmarked numbers belong to inactive results. The source made the active and inactive calls. The call rests on the fitted dose curve; in most records, active means well fitted cell-killing curve with a large enough effect; inconclusive means small, poorly fitted or top-dose-only effect, or effect the other way; inactive means no such curve, though single readings can be large or run the other way.

Experiment: Viability qHTS for spleen associated tyrosine kinase inhibitor (SYKi) naive MV4-11 cells (AID 1963823); further: nearly all actives have a fitted effect of over 40% in size
Conditions: MV4-11 AML viability, CellTiter-Glo luminescence, 72 h; series mostly up to 45 µM; viability (% of control): at the top concentration
Summary of the method: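 Read-out: CellTiter-Glo luminescence. Exposure: 72 hr, 37 C, 5% CO2, 95% humidity. Cells: MV4-11 without SYK inhibitor history, 500/well, qHTS format.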
Potency means the concentration at half of the fitted maximal effect.

Compound	Potency	viability (% of control)
C=C1C(=O)OC2C1CCC1(C)C(O)CC=C(C)C21 (stereo not given)	10.3 µM (active)	–
c1cc(NCCc2c[nH]c3ccccc23)cc(Nc2ccncc2)c1	0.58 µM (active)	–
C=C[C@@]12COC(=O)C(=C)[C@@H]1[C@@H](O)[C@H](C(=C)C(=O)OC)[C@@H](O)C2	–	5.71%
O=C(Nc1nc2ccccc2n1CCc1ccccc1)c1ccccc1	–	4.31%
COc1cc([C@H]2OC[C@@H]3[C@@H](c4ccc(O[C@@H]5O[C@H](CO)[C@@H](O)[C@H](O)[C@H]5O)c(OC)c4)OC[C@]23O)ccc1O	–	73.3% [at 17.3 µM]
CCOc1cc2ncc(C#N)c(Nc3ccc(OCc4ccccn4)c(Cl)c3)c2cc1NC(=O)/C=C/CN(C)C	126 nM (active) and 525 nM (active)	–
Cc1ccc(C)c(NC(=O)CNS(=O)(=O)c2ccc3[nH]c(=O)oc3c2)c1	–	72.9%
C=C1[C@@H](OC(C)=O)CC[C@@]2(C)[C@@H](OC(C)=O)[C@H](OC(C)=O)C3=C(C)C[C@H](OC(=O)C(C)CC)[C@@H]([C@@H](OC(C)=O)[C@H]12)C3(C)C (stereo not given in full)	1.53 µM (active)	–
C=C1C(=O)O[C@@H]2[C@H]1CC[C@H](C)[C@]1(CCC(=O)O1)C2(C)O (stereo not given in full)	16.4 µM (active)	–
CCC(C)n1cc(C)c2c(C(=O)NCc3c(C)cc(C)[nH]c3=O)cc(-c3ccc(N4CCNCC4)nc3)cc21 (stereo not given)	13 µM (active)	–
O=C1NC(=O)c2cc(Nc3ccc(F)cc3)c(Nc3ccc(F)cc3)cc21	2.91 µM (active)	–
C[C@@H]1C/C=C/C=C\C=C\C=C\[C@H](O[C@@H]2O[C@H](C)[C@@H](O)[C@H](N)[C@@H]2O)C[C@@H]2O[C@](O)(C[C@@H](O)C[C@H]3O[C@@H]3/C=C/C(=O)O1)C[C@H](O)[C@H]2C(=O)O	–	60.8% [at 17.3 µM]
COc1cc(C)c(C(=O)Oc2cc(C)c(C(=O)Oc3cc(C)c(C(=O)NC(C)C(=O)O)c(O)c3)c(O[C@@H]3O[C@H](CO)[C@@H](O)[C@H](O)[C@H]3OC(C)=O)c2)c(OC)c1 (stereo not given in full)	–	63.7% [at 17.3 µM]
CC(C)=CC/C=C(\C)[C@H]1CC[C@]2(C)[C@@H]1[C@H](O)C[C@@H]1[C@@]3(C)CC[C@H](O)C(C)(C)[C@@H]3[C@@H](O[C@@H]3O[C@H](CO)[C@@H](O)[C@H](O)[C@H]3O)C[C@]12C	–	73.4%
COc1cc(CCO)ccc1O[C@@H]1O[C@H](CO)[C@@H](O)[C@H](O)[C@H]1O	–	85.9%
CC1CCC2(C)C(CC(O)C(O)C23CO3)C1(C)CCC1=CC(O)OC1=O (stereo not given)	–	73%
CC1(C)C2CCC1(C)C(OC(=O)C(O)(CC(=O)O)CC(=O)O)C2 (stereo not given)	–	85.8%
COc1ccc(CCC(=O)c2c(O)cc(O[C@@H]3O[C@H](CO)[C@@H](O)[C@H](O)[C@H]3O[C@@H]3O[C@@H](C)[C@H](O)[C@@H](O)[C@H]3O)cc2O)cc1O	–	73.7%
CC(=O)C12OC(C)(C)OC1CC1C3CCC4=CC(=O)C=CC4(C)C3(F)C(O)CC12C (stereo not given)	–	121%
CCn1c(-c2nonc2N)nc2c(C#CC(C)(C)O)ncc(OCC3CCCNC3)c21 (stereo not given)	13 µM (active)	–
CN1CCN(C(=O)c2ccc3cc(CCNc4ncnc5ccc(C#N)cc45)ccc3c2)CC1	0.92 µM (active)	–
Nc1nc(Cl)nc2c1ncn2C1OC(CO)C(O)C1F (stereo not given)	0.116 µM (active)	–
CC1=C(CC/C(C)=C/C(=O)O)[C@@]2(C)CCCC(C)(C)C2CC1=O (stereo not given in full)	–	69.5%
CC(C)=CCC(O)[C@](C)(O)C1[C@H](O)C[C@@]2(C)C3CC=C4C(C[C@H](O)[C@@H](O[C@@H]5O[C@H](CO)[C@@H](O)[C@H](O)[C@H]5O)C4(C)C)[C@]3(C)C(=O)C[C@]12C (stereo not given in full)	–	68.7% [at 17.3 µM]
CCCCOc1ccc(-c2cncc(C(=O)NCc3cccnc3N3CCOCC3)c2)cc1Cl	18.4 µM (active)	–
CC1=C[C@H](O)[C@H]2C(C)(C)CCC[C@]2(C)[C@@]1(O)CO	–	62.8%
CC1NC(=O)CNC(=O)C(C(C)C)NC(=O)C2CCCN2C(=O)C(C(C)C)NC(=O)C(Cc2c[nH]c3ccccc23)NC1=O (stereo not given)	–	92% [at 17.3 µM]
C=C[C@H]1[C@H](O[C@@H]2O[C@H](CO)[C@@H](O)[C@H](O)[C@H]2O)OC=C(C(=O)OC)[C@H]1CC(=O)O	–	86.5%
O=C1[C@H](O[C@@H]2O[C@H](CO)[C@@H](O)[C@H](O)[C@H]2O)Oc2ccccc2N1O	–	72.3%
CC1=C(C(=O)O)/C(=C\CO[C@@H]2O[C@H](CO)[C@@H](O)[C@H](O)[C@H]2O)C(OC(=O)/C=C\c2ccc(O)cc2)C1 (stereo not given in full)	–	77.3% [at 17.3 µM]
